Assay outcomes deposited in PubChem BioAssay by National Center for Advancing Translational Sciences (NCATS).
This is a sample that favours compounds with a hit; in the whole collection about 2.1% have one here.
Abeta rescue: restores growth of yeast expressing A-beta42 peptide; yeast expressing A-beta42, growth rescue, OD600, 48 h; response scale: 0% DMSO, 100% iron-clioquinol control; Potency, µM (doses to about 46.1 µM), hits mostly activators; hit rate 0.063% among 410,000; further: nearly all actives have a fitted effect of over 55% in size
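Yeast A-beta toxicity model in growth medium with pinned compounds, 48 h at 30 C; growth read as absorbance at 600 nm. Normalized to FeCl3/clioquinol equimolar mix (positive) and DMSO (negative).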
FUS suppressor: suppressors of FUS proteinopathy in yeast | Potency, µM (titrated, usually from 76.6 µM), most hits filed as activators | S. cerevisiae FUS-expressing, growth rescue, OD600, 24 h | hit rate 0.24% among 390,000; further: nearly all actives have a fitted effect of over 55% in size
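Read-out: OD at 600 nm after 24hr at 30C, reporting rescue of FUS-induced yeast toxicity. Cells at OD 0.005 in galactose (2%) minimal medium; compounds tested in a dilution series; CP55940 titration from 92uM final as control.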
aSyn yeast inh: inhibitors of alpha-synuclein toxicity in yeast. Yeast expressing alpha-synuclein, growth rescue, BacTiter-Glo, 24 h. Potency, µM (series often up to 46.1 µM), actives largely listed as activators. hit rate 0.14% among 370,000. AID 652106; further: nearly all actives have a fitted effect of over 65% in size
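Readout is rescue of growth in alpha-synuclein-expressing yeast, so inhibitors of toxicity appear as activators. Growth after 24 hr at 30 deg C in galactose medium is quantified by luminescence.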
TDP-43 yeast inh: rescues yeast growth from TDP-43 toxicity | TDP-43 expressing yeast growth rescue, BacTiter-Glo, 24 h | Potency, µM (top dose mostly 46.1 µM), hits mostly activators | hit rate 1.8% among 410,000; further: nearly all actives have a fitted effect of over 50% in size
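Readout is BacTiter-Glo luminescence of cell growth, so inhibitors register as activators. TDP-43-expressing yeast at OD600=0.02 in galactose medium, after raffinose pregrowth to mid-log, were incubated with compound for 24 hr at 30 deg C.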
Large screens that a line does not name were inactive. The call rests on the fitted dose curve; in most records, active means well fitted curve in the direction sought with a large enough effect; inconclusive means small, poorly fitted or top-dose-only effect, or another doubt; inactive means no such curve, though single readings can be large; an effect the other way counts as inactive or inconclusive.

CCC(=O)Nc1nnc(S(=O)(=O)N(C)Cc2ccc(Cl)cc2)s1	TDP-43 yeast inh inconclusive (no result: aSyn yeast inh)
O=C(CSc1nc(=O)n(Cc2ccncc2)c2c1CCC2)Nc1ccccc1	none (no result: aSyn yeast inh)
O=C(CSc1cccc[n+]1[O-])C12CC3CC(CC(C3)C1)C2	Abeta rescue inconclusive, TDP-43 yeast inh 14µM
Cc1ccc(CCNC(=O)c2ccc(CSc3nc4ccncc4n3Cc3ccc(F)cc3)cc2)cc1	FUS suppressor inconclusive (no result: aSyn yeast inh)
Cc1cccc(-n2c3nc(=O)[nH]c(=O)c-3cc3c(Cl)cccc32)c1C	none (no result: aSyn yeast inh)
Cc1cc(C)nc(NC(=NCCc2c[nH]c3ccc(Cl)cc23)NC(=O)c2ccccc2C)n1	aSyn yeast inh 0.562µM
COc1ccc(NC(=O)C2Cc3c(-c4ccc5c(c4)OCO5)ccnc3O2)cc1 (stereo not given)	TDP-43 yeast inh 25.1µM
Cc1cccc(CN2C(=O)c3ccccc3Sc3ccc(C(=O)NCc4ccco4)cc32)c1	none (no result: aSyn yeast inh)
CO/N=C(\c1nonc1N)N1CCN(c2ccc(Cl)cc2[N+](=O)[O-])CC1	TDP-43 yeast inh 14µM
O=C(COc1ccc2ccc(=O)oc2c1)N1CCN(c2ccccc2)CC1	TDP-43 yeast inh 20µM
COc1c(Cl)cc(C(=O)O)cc1Cl	TDP-43 yeast inh 35µM
CCOC(=O)CS(=O)(=O)c1nc(-c2ccccc2)cc(C(F)(F)F)n1	TDP-43 yeast inh 22µM
CCCCCCOC(=O)c1ccc(N)cc1	TDP-43 yeast inh 12.6µM
Cc1c(Cl)ccc2sc(N3CCN(C(=O)C4=COCCO4)CC3)nc12	TDP-43 yeast inh inconclusive
Cc1[nH]nc(Nc2ccc(C(C)C)cc2)c1[N+](=O)[O-]	TDP-43 yeast inh 13µM
CCCC1CCC2(CC1)CCC2OC(=O)Nc1ccccc1C (stereo not given)	none (no result: Abeta rescue, aSyn yeast inh, TDP-43 yeast inh)
Cc1ccc(-c2cn3c(n2)sc2cc(C(=O)NCCCc4ccccc4)ccc23)c(C)c1	none (no result: aSyn yeast inh)
O=c1c(-c2ccc(Cl)cc2)c(C(F)(F)F)oc2c(CN3CCCCC3)c(O)ccc12	none (no result: aSyn yeast inh)
Cc1ccc(C)c(NC(=O)CCCn2c(C)c3cnn(-c4ccccc4)c(=O)c3c2C)c1	none (no result: aSyn yeast inh)
COc1ccc(Nc2nc3ccccc3nc2NS(=O)(=O)c2ccc(Cl)cc2)cc1OC	none
O=C(Nc1ccc(F)cc1F)N1CCCC(c2nc(-c3ccc(F)cc3)no2)C1 (stereo not given)	FUS suppressor inconclusive, TDP-43 yeast inh 13µM
CCOC(=O)CS(=O)(=O)c1nc(-c2ccc(F)cc2)cc(C(F)(F)F)n1	TDP-43 yeast inh 22µM
O=C(CSc1cccc[n+]1[O-])c1cccs1	none
Cc1cc(C)cc(C(=O)NCCc2sc(-c3ccc(F)cc3)nc2C)c1	none (no result: aSyn yeast inh)
CCN(CC)c1ccc(NC(=O)Cn2nc(C)n3cccc3c2=O)c(C)c1	none (no result: aSyn yeast inh)
Cc1ccc(OCC(=O)N2CCN(c3nnc(-c4ccc(C)cc4)c4ccccc34)CC2)cc1	FUS suppressor inconclusive, TDP-43 yeast inh inconclusive
C=C1C=C(C)n2ncc(C(=O)NCCCCCC)c2N1	none (no result: Abeta rescue, FUS suppressor, TDP-43 yeast inh)
CC1=C(C(=O)N2CCCCC2)C2(CCC(C)CC2)OC1=O (stereo not given)	none
CCN(CC)c1ccc(/C=C(\C#N)c2ccccn2)cc1	TDP-43 yeast inh 16µM
O=C(C1CCCN(S(=O)(=O)c2cc(Cl)ccc2Cl)C1)N1CCCCCC1 (stereo not given)	TDP-43 yeast inh 11.2µM (no result: FUS suppressor)
COc1ccc(-c2cnc(C)o2)cc1S(=O)(=O)Nc1c(C)cc(C)cc1C	TDP-43 yeast inh 25µM (no result: aSyn yeast inh)
C=CCSc1nnc2c(n1)[nH]c1c(C)cccc12	TDP-43 yeast inh 11.2µM
COCCn1c(C)cc(C(=O)CSc2nnc(-c3cccnc3)n2-c2ccccc2F)c1C	FUS suppressor 20µM (no result: aSyn yeast inh)
O=S(=O)(Nc1ccc(C(O)(C(F)(F)F)C(F)(F)F)cc1)c1ccc(Cl)c2nonc12	TDP-43 yeast inh 20µM
O=C1C=C(c2cccc(CO)c2)C[C@@H](c2ccc3c(c2)OCO3)C1	TDP-43 yeast inh 20µM
Cc1c(Cl)ccc2sc(N3CCN(C(=O)c4ccco4)CC3)nc12	FUS suppressor inconclusive, TDP-43 yeast inh 31.6µM (no result: aSyn yeast inh)
Cc1ccc(-n2c(SCc3nc(-c4ccccc4C)no3)nnc2-c2ccncc2)cc1C	TDP-43 yeast inh 32µM (no result: aSyn yeast inh)
COc1ccc(N(C)C(=O)c2cn(C3CCCCC3)c(=O)c3c2c2ccccc2n3C)cc1	none (no result: aSyn yeast inh)
C=CCn1c(COc2ccccc2)nnc1SCC(=O)Nc1ccc(S(=O)(=O)Nc2cc(C)nc(C)n2)cc1	none (no result: Abeta rescue, aSyn yeast inh, TDP-43 yeast inh)
